Results taken from PubChem BioAssay (NCATS).
Results filed as inconclusive are left out. The source made the active and inactive calls. Calls come from the whole dose curve; as a rule, active = well fitted inhibition curve with a large enough effect; inconclusive = small, poorly fitted or top-dose-only effect; inactive = no such curve, though single readings can be large or run the other way.

Biological target: Cytochrome P450 3A4 (Homo sapiens) (UniProt P08684)
Assay: qHTS Assay for Inhibitors and Substrates of Cytochrome P450 3A4 (AID 884); note: nearly all actives have a fitted effect of over 50% in size
Details: recombinant CYP3A4, Luciferin-PPXE luminescence; series mostly up to 57.1 µM
In short: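 20 nM human CYP3A4 with 25 uM Luciferin-PPXE (at KM) in 200 mM KPO4, preincubated 10 min with compound; NADPH regeneration started a 60 min RT reaction. Luciferin detected by luminescence, normalized to 57 uM ketoconazole as full inhibition.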
Potency is the fitted concentration of half-maximal effect.

Chain of Cytochrome P450 3A4 (Homo sapiens) (P08684 whole entry, looked up): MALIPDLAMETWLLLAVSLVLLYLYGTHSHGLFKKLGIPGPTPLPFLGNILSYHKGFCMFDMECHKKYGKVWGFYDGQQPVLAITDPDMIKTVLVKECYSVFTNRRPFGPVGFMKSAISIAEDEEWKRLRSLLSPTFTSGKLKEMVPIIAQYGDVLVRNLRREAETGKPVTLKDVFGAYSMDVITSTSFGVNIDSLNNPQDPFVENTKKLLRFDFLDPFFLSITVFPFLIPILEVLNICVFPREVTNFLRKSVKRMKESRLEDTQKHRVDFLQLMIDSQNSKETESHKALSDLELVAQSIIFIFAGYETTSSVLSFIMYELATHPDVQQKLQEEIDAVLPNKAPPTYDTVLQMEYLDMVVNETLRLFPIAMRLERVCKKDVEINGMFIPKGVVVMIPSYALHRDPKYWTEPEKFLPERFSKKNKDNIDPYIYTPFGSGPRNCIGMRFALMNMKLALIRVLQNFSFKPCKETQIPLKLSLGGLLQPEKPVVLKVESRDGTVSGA

CC(C)Cn1cnc2c(SCc3ccc(Cl)cc3Cl)nc(N)nc21
Potency: 3.98 µM (active)

CC(C)c1cc(C(F)(F)F)nc(NNc2nc(C(C)C)cc(C(F)(F)F)n2)n1
Potency: 3.16 µM (active)
